Screens (PubChem)
Hits are enriched below; roughly 1.6% of the tested compounds scored in any of these assays.
KCNQ2 pot = enhances the rat KCNQ2 potassium channel. O88943. CHO-K1 KCNQ2, FluxOR thallium flux fluorescence; hits give high values. B-score at 10 µM. 310,000 tested, 0.54% active;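 active = fluorescence ratio B-score at least 3 SD of library B-scores, with initial fluorescence B-score within 3 of them, cut at about 5.3 in these data; same plate scores as AID 2156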;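 also: B-score of peak minus minimum over baseline fluorescence ratio after K+ and Tl+ stimulus; positive B-score means potentiation of KCNQ2 with more thallium influx and brighter signal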
KCNQ2 inh = KCNQ2 (rat) channel inhibition; B-score at 10 µM; 310,000 tested, 1.1% active; AID 2156; CHO-K1 KCNQ2, FluxOR thallium flux, 20 min; hits give low values; O88943;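 active = fluorescence ratio B-score at most minus 3 library SDs, with starting brightness B-score within 2 library SDs, cut at about -5.5 in these data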
Kir21 confirm = confirmation of mouse Kir2.1 potassium channel inhibitors. shares compounds with KCNQ2 pot. Kir2.1-expressing cells, FluxOR thallium flux fluorescence; hits give low values. Tl flux remaining, % of negative control (hits give low values), % at 10 µM. 2,300 tested, 41% active;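 active = Primary-screen hit whose thallium flux fell at least 3 control SD below untreated wells in both duplicates, with normal baseline fluorescence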;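 also: 0% = blank wells without stimulus and 100% = stimulated no-compound controls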
Target sequence (P35561 whole entry, looked up): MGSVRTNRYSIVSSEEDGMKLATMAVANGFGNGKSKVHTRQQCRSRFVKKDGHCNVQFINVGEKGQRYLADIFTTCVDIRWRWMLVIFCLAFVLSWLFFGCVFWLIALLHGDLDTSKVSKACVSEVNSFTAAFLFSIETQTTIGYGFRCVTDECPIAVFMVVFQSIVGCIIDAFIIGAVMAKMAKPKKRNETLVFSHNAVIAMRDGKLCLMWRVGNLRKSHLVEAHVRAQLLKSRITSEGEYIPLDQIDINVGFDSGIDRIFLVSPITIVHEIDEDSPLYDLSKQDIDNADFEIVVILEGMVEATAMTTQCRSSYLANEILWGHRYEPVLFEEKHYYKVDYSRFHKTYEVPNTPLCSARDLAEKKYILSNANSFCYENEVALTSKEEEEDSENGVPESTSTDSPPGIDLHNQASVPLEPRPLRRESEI
HEK293 Tl flux = counter-screen for Kir2.1 inhibitors: effect in parental HEK293 cells | 2,300 tested, 19% active | FluxOR signal as % of negative control (100 = no effect), % at 10 µM | shares compounds with KCNQ2 pot | FluxOR thallium flux fluorescence; 0% = unstimulated blank wells | AID 2105;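 active = dye signal at least 3 control SD above or below untreated wells in both duplicates, raw fluorescence within 3, either direction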;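 also: percent is based on the flux ratio of peak minus minimum fluorescence over baseline F0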
CHO-K1 ctr = alters thallium flux in parental CHO-K1 cells, KCNQ2 counter-screen. shares compounds with KCNQ2 pot. FluxOR thallium flux fluorescence; zero = vehicle mean+3SD, 100% = vehicle-minus-blank window. activity increase over 3SD of controls, % at 10 µM. 1,200 tested, 43% active. AID 2282;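 active = signal rise of at least 3 SD above the untreated control mean, in both duplicate wells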;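 also: counter screen of KCNQ2 potentiator hits so any rise reflects channel-independent effects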
KCNQ1 sel pot = selectivity of KCNQ2 potentiators: effect on human KCNQ1; 1,200 tested, 28% active; activation over 3SD threshold, % at 10 µM; CHO KCNQ1 stable, FluxOR thallium flux fluorescence; beyond 3SD, as % of vehicle-control signal; shares compounds with KCNQ2 pot; AID 2283;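 active = fluorescence ratio rise of at least 3 SD of vehicle wells above their mean, in both replicate wells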;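 also: 0% = vehicle mean plus 3 SD and 100% = vehicle minus unstimulated blank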
KCNQ2 pot conf = confirmation of rat KCNQ2 potassium channel potentiators. 1,200 tested, 68% active. CHO-KCNQ2 cells, FluxOR thallium flux fluorescence. potentiation, less the hit threshold, % at 10 µM. AID 2287. shares compounds with KCNQ2 pot;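 active = fluorescence ratio rising 3 SD or more over the vehicle control mean in both replicates, plus primary screen hit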;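 also: peak minus minimum thallium fluorescence divided by baseline after K/Tl stimulus; 0% = vehicle mean plus 3 SD and 100% = vehicle minus unstimulated blank difference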
Kir2-1 sel = mouse Kir2.1 off-target activity of KCNQ2 potentiators; shares compounds with KCNQ2 pot; HEK293 Kir2.1, FluxOR thallium flux fluorescence; activity over 3SD threshold, % at 10 µM; 1,200 tested, 2% active;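 active = fluorescence ratio rise of at least 3 SD above the vehicle-control mean, seen in both replicates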;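 also: 0% = vehicle mean plus 3 SD and 100% = vehicle minus no-stimulus blank window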
KCNQ2 W236L pot = rat KCNQ2 W236L mutant potentiation by KCNQ2 potentiators. shares compounds with KCNQ2 pot. CHO KCNQ2-W236L, automated patch clamp current. current increase over 3SD of negative controls (%), hits give high values, % at 25 µM. 940 tested, 10% active;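 active = current increase at least 3 SD of the untreated controls above them in both duplicate recordings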
Numbers without * were called inactive.

`CCN(c1ccccc1)S(=O)(=O)c1nnc(NC(=O)C(C)C)s1` gave KCNQ2 pot 2.8 and KCNQ2 inh inactive.
`COc1ccc(CCC(=O)N2CCN(C(=O)c3ccccc3)CC2)cc1` gave KCNQ2 pot 0.88 and KCNQ2 inh inactive.
Screening CCOc1cccc2cc(C(=O)NCc3ccccc3)c(=N)oc12 returned KCNQ2 inh inactive.
CCCOC1CCCN(Cc2nc(-c3ccc(C(=O)OC)cc3)no2)C1 (configuration not stated) was read as KCNQ2 inh inactive.
For O=C(Nc1ccccc1C(=O)N1CCCC1)c1ncoc1-c1cccc(Cl)c1 the results were KCNQ2 inh inactive.
`Cc1c(C(=O)N(C)Cc2ccc(OC(F)F)cc2)oc2ccccc12` gave KCNQ2 inh inactive.
For Cc1ccc(SCC(=O)Nc2nnc(-c3ccco3)o2)cc1 the results were KCNQ2 pot 5.6*, KCNQ2 inh inactive, CHO-K1 ctr -2, KCNQ1 sel pot -16, KCNQ2 pot conf -20 and Kir2-1 sel -43.
O=C1CN(S(=O)(=O)c2cccc(Cl)c2Cl)c2ccccc2N1 was read as KCNQ2 pot 1.2, KCNQ2 inh inactive, Kir21 confirm 59%* and HEK293 Tl flux inactive.
O=C1CCN(Cc2ccccc2)N1 was read as KCNQ2 pot 0.72 and KCNQ2 inh inactive.
`COc1ccccc1OCCCc1c(C)n[nH]c1C` gave KCNQ2 pot 5.8*, KCNQ2 inh inactive, Kir21 confirm inactive, HEK293 Tl flux inactive, CHO-K1 ctr 42*, KCNQ1 sel pot -8, KCNQ2 pot conf -6, Kir2-1 sel -47 and KCNQ2 W236L pot inactive.
COC(=O)[C@]1(CC(C)C)N[C@H](c2ccc(-c3ccc(Cl)c(Cl)c3)cc2)[C@@H]2C(=O)N(C)C(=O)[C@@H]21 was read as KCNQ2 inh inactive.
Screening CCCCc1ccc(-c2ccc(C)cc2O)nc1 returned KCNQ2 pot 3.3 and KCNQ2 inh inactive.
Screening COc1ccc(CNC(=O)CNC(=O)N2CC(=O)Nc3ccccc32)cc1 returned KCNQ2 inh inactive.
For Oc1c(CN2CCN(c3ccccc3)CC2)cc(Br)c2cccnc12 the results were KCNQ2 pot 0.22 and KCNQ2 inh inactive.
O=C(c1ccc(OC2CCN(CCCc3ccccc3)CC2)cc1)N1CCCC1 was read as KCNQ2 pot 0.48, KCNQ2 inh inactive, Kir21 confirm 72%* and HEK293 Tl flux inactive.
`CSC(=S)N/N=C/c1ccccc1` gave KCNQ2 pot 9.3*, KCNQ2 inh inactive, Kir21 confirm inactive, HEK293 Tl flux 218%*, CHO-K1 ctr -7, KCNQ1 sel pot 9.4*, KCNQ2 pot conf 7.4*, Kir2-1 sel -42 and KCNQ2 W236L pot inactive.
For COC(=O)CN1C(=O)Nc2ccc(Cl)cc2C1c1ccccc1 (configuration not stated) the results were KCNQ2 pot 1.8 and KCNQ2 inh inactive.
`Cc1cc(C)c(NC(=O)CS(=O)CC(=O)N2CCN(c3cccc(C)c3C)CC2)c(C)c1` (configuration not stated) gave KCNQ2 pot 1.9 and KCNQ2 inh inactive.
